In all, about 220,000 compounds went through this assay and about 2,400 (1.1%) were called active. Another 7% or so got no clear call; they are omitted. The rule behind the calls is not given here. Only a selection was taken, and actives are over-represented in it overall.
molecular target: Huntingtin (Homo sapiens) (UniProt P42858); test: qHTS Multiplex Assay to Identify Dual Action Probes in a Cell Model of Huntington: Aggregate Formation (GFP). [Related pubchem assays: 1482, 1471 ]; type: functional
Sequence (P42858 whole entry): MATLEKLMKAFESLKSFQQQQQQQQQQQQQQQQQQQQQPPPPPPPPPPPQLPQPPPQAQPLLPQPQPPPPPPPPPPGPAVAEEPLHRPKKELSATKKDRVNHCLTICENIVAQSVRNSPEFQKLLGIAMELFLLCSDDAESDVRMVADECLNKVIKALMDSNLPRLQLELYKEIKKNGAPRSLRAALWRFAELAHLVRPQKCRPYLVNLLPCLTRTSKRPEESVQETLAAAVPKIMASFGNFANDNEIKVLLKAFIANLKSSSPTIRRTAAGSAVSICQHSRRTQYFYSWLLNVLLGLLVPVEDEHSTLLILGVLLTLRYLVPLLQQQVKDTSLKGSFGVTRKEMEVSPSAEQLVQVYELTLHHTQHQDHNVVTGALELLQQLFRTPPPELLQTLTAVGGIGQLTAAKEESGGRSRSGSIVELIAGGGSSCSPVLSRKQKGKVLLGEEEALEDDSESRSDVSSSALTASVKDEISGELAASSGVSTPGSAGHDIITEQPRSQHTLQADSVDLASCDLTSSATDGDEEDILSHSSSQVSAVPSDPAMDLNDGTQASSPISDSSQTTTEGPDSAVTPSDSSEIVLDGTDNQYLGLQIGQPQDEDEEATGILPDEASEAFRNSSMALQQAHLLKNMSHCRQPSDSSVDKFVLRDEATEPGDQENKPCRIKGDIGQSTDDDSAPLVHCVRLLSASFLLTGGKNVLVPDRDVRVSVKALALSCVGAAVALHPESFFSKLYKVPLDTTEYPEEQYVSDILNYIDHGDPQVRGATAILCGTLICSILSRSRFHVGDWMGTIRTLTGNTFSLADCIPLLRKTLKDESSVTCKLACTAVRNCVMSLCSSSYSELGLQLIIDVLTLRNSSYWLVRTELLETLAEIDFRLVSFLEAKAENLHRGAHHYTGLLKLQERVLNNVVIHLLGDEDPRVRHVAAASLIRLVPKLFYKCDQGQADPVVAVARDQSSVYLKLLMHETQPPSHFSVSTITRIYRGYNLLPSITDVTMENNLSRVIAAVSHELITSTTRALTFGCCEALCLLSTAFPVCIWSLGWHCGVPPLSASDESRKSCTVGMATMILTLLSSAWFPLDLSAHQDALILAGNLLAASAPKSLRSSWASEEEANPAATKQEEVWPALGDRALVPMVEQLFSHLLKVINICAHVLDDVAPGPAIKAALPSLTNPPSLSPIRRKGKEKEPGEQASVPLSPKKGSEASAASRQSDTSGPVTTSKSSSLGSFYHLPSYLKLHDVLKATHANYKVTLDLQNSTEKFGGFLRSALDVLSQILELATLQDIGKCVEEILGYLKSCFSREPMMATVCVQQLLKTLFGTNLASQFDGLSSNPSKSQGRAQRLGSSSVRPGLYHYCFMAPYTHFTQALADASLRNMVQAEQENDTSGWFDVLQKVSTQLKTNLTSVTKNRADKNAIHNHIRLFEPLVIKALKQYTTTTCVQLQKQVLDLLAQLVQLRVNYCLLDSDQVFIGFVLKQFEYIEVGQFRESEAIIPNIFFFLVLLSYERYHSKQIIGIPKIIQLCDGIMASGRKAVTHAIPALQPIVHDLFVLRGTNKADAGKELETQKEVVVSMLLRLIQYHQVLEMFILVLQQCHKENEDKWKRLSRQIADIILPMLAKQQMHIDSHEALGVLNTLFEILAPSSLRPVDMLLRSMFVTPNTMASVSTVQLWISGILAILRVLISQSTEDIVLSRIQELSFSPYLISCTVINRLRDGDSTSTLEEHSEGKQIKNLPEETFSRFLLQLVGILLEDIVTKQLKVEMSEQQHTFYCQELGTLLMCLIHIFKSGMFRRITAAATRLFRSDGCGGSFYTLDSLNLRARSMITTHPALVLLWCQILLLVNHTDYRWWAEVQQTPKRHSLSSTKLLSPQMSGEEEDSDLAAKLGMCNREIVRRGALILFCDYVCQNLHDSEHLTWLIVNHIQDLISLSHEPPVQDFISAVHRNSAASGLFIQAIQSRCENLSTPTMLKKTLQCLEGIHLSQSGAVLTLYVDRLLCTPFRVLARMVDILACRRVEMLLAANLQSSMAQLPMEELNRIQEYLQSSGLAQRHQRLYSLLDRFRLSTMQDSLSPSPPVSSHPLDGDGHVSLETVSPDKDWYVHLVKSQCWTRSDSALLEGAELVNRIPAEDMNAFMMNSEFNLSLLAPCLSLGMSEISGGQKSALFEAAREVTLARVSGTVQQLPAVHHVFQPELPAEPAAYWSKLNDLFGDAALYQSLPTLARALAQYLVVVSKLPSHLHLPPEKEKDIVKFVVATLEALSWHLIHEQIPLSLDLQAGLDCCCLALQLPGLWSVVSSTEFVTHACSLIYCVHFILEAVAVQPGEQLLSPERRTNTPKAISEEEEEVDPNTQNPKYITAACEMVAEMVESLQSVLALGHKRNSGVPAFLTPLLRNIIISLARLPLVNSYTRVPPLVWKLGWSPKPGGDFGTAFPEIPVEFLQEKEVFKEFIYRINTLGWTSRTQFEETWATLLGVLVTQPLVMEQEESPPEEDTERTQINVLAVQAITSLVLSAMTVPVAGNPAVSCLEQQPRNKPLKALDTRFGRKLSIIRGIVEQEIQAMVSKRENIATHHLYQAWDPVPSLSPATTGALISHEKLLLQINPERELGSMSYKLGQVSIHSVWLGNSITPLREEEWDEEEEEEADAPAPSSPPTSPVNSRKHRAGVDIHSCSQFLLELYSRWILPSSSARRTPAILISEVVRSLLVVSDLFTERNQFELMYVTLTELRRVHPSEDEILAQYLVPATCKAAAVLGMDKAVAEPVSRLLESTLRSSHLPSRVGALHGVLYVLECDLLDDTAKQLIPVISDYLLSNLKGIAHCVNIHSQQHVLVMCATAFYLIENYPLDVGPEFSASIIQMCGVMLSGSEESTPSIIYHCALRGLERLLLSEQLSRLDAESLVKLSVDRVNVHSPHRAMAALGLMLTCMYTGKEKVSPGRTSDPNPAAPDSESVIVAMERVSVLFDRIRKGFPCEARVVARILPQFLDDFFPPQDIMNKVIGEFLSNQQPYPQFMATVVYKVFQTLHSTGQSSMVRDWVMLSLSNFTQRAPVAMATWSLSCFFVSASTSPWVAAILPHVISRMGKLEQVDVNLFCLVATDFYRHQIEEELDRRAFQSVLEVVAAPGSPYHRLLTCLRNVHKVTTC

SMILES | Potency
CN(C)CCN(C(=O)c1ccc(S(=O)(=O)N(C)C)cc1)c1nc2cc3c(cc2s1)OCCO3 | 141 µM (active)
O=C(c1nc2nc(-c3ccccc3)cc(C(F)(F)F)n2n1)N1CCOCC1 | 112 µM (active)
CCOC(=O)c1ccc(N2CN(CCc3ccccc3)CN=C2S)cc1 | 112 µM (active)
CCOC(=O)Cn1c(-c2ccccn2)nc2ccccc21 | 224 µM (active)
Cc1nnc2sc(SCc3ccc(Cl)cc3)nn2c1=O | 891 µM (active)
CCOc1ccc(S(=O)(=O)n2ccc(C)n2)c2ccccc12 | 56.2 µM (active)
CCOC(=O)c1c(NC(=O)C2=C(C)N=C(S)NC2c2ccc(F)cc2)sc(C)c1C (stereo not drawn) | 112 µM (active)
O=C1C2C3C=CC(C3)C2C(=O)N1CCCO (stereo not drawn) | 89.1 µM (active)

Source: ChEMBL document CHEMBL1201862, “PubChem BioAssay data set” (2004)
